Screening data as filed in PubChem BioAssay.
KDM5B inh: KDM5B demethylase inhibition; Q9UGL1; KDM5B demethylase, FDH-coupled NADH fluorescence (FDH is formaldehyde dehydrogenase); Potency, µM (highest dose often 57.7 µM), hits mostly inhibitors; hit rate 2.6% among 220,000; AID 1347165; also: potency is read from the fitted curve at half-maximal effect; 0% is about no effect; nearly all actives have a fitted effect of over 70% in size
Target sequence (Q9UGL1 whole entry, looked up): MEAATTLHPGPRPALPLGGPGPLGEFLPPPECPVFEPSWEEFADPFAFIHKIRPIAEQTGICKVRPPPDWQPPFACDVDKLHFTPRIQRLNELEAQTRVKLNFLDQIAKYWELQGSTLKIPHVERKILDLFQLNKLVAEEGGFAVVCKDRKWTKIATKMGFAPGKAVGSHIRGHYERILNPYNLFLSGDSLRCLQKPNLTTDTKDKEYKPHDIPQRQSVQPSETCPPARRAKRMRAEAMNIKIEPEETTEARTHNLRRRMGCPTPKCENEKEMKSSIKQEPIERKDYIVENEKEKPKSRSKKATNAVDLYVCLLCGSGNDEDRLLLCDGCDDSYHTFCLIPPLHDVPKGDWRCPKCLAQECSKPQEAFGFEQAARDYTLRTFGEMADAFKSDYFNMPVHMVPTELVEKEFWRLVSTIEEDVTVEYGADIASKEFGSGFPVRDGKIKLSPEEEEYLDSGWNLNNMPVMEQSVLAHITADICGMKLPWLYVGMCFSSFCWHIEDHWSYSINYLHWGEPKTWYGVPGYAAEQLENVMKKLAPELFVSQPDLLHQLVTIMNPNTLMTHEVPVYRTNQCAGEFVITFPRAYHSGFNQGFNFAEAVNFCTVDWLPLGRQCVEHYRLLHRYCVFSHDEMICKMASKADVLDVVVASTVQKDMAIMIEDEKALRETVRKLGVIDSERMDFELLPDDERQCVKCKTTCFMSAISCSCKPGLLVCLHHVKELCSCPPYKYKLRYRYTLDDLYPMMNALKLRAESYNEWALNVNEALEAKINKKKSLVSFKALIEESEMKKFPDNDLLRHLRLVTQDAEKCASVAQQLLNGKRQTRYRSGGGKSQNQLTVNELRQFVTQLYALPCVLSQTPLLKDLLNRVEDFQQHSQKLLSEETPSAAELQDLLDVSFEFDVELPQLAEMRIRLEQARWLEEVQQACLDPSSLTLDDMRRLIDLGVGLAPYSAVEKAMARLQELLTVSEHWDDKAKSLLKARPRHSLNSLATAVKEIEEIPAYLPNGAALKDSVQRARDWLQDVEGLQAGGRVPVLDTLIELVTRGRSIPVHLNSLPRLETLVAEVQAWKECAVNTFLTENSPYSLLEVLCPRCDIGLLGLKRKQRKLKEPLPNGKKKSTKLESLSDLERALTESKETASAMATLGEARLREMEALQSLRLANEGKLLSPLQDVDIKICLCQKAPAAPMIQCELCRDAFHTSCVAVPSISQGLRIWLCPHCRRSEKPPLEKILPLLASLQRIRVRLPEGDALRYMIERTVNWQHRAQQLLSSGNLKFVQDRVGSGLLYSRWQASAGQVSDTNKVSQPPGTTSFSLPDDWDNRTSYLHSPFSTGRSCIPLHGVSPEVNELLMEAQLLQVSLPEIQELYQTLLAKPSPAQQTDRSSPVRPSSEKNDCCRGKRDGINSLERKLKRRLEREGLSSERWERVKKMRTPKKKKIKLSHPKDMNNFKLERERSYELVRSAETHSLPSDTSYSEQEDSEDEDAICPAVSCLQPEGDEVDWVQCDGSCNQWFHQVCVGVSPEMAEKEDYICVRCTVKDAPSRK
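Measured: NADH fluorescence change, 30 min, RT. System: KDM5BΔAP 200 nM final, H3K4me3 peptide, α-KG, Fe(II), ascorbate, NAD⁺ plus FDH, pH 7.5 HEPES. Compounds: titrated, 10 min pre-incubation with enzyme.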
SNCA viab count: counter-screen for SNCA expression inhibitors: cell viability; HEK-293-SNCA-luc viability, GF-AFC fluorescence, 24 h; hit rate 0.12% among 150,000; Potency, µM (highest dose often 57.1 µM), for the others: at the top dose activity change, negative = cytotoxicity, usual class: cytotoxic;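 also: potency is read from the fitted curve at half-maximal effect; 0% = DMSO-treated cells and -100% = medium-only wells without cells; nearly all actives have a fitted effect of over 30% in size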
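HEK-293-SNCA-luc cells (1500/well) plated 24 h, then exposed 24 h to a dilution series; GF-AFC added 30 min at 37C, fluorescence 405/540 nm; normalised to medium-only and DMSO wells, Hill fit.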
IP6K1 inhibitor: blocks human inositol hexakisphosphate kinase 1. AID 1645851. activity change, % (series mostly up to about 58 µM). hit rate 0.81% among 140,000. Q92551. IP6K1 kinase, ADP-Glo luminescence, 2 h; stronger effect = lower value; in the data active = activity change below about -25%; also: % is scaled to controls: 0 for no effect and ±100 for the full control effect
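ADP-Glo luminescence measures ADP made by human IP6K1 during a 2 h RT reaction with ATP/IP6 (mix at 1.3 mM/130 uM); top library doses 57.5 and 19.1 uM final.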
SNCA expr inhib: inhibitors of alpha-synuclein (SNCA) gene expression. HEK-293 SNCA-luciferase knock-in, luminescence, 24 h. Potency, µM (highest dose often 57.2 µM), inactives show at the top dose activity change, negative = inhibition, most hits filed as inhibitors. hit rate 0.17% among 140,000. AID 1671194;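 also: potency is read from the fitted curve at half-maximal effect; plate controls were DMSO cells for no effect and cell-free wells for full effect; nearly all actives have a fitted effect of over 45% in size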
IP6K1 conf: confirmation of human IP6K1 inhibitors; shares compounds with IP6K1 inhibitor; recombinant IP6K1 kinase, ADP-Glo luminescence, 2 h; Potency, µM (doses to about 49 µM), for inactives: at the highest dose activity change, negative = inhibition, actives largely listed as inhibitors; hit rate 13% among 1,200; also: potency is read from the fitted curve at half-maximal effect; % is scaled to controls: 0 for no effect and ±100 for the full control effect; nearly all actives have a fitted effect of over 65% in size
* = called active by the depositor; i = inactive; ? = inconclusive; · = no result given; [ ] = another dose, or the depositor's remark. Only some compounds are listed: those with a hit (about 3% of all), similar ones and a draw of the others. Unless noted, calls follow the shape of the dose curve; as a rule, active = well fitted curve in the direction sought with a large enough effect; inconclusive = small, poorly fitted or top-dose-only effect, or another doubt; inactive = no such curve, though single readings can be large; an effect the other way counts as inactive or inconclusive.

SMILES	KDM5B inh	SNCA viab count	IP6K1 inhibitor	SNCA expr inhib	IP6K1 conf
Cc1ccc(-c2ccccc2CN2CCN([S+](=O)([O-])c3c(C)noc3C)CC2)cc1Cl	·	-3%[12.5 µM]	-13	-7%	·
Cc1cccc(C)c1-c1nc(C(=O)NC(C)C)n2ccccc12	?	5%[87.6 µM]	14	-4%[87.6 µM]	·
Cn1ncc2c(C(=O)N3CCCCC3)cc(-c3ccc(C(F)(F)F)cc3)nc21	·	·	-19	·	·
COc1ccc(-n2c(=O)c3c(n2Cc2ccccc2)CN(CCCc2ccccc2)CC3)cc1	i	?	-28*	-6%	-11%
Cc1noc(C)c1CNC(=O)CC(C)(C)C	i	-10%	8	3%	·
COc1ccccc1-c1cccc(CN2CCC(N[S+](=O)([O-])c3ccc(C)cc3)CC2)c1	·	0%	-1	-26%	·
COc1cc(Nc2ccc([N+](=O)[O-])cc2C(=O)O)cc2ccccc12	·	-15%	-25*	·	?
COc1ccc(N2C(=O)CSC23C(=O)N(C)c2ccccc23)cc1Cl (stereo unspecified)	?	-1%	-26*	-14%	-18%
CCC(=O)N1CCc2c(sc3ncnc(Nc4ccccc4)c23)C1	?	-7%	-10	4%	·
Fc1ccc(CNc2nc(-c3ccccc3C(F)(F)F)nc3ccccc23)cc1	·	·	·	·	-2%
CN(C)c1cc(=O)c2ccnc(-c3cccc(C(F)(F)F)c3)c2o1	i	10%[87.6 µM]	-33*	-11%[87.6 µM]	?
CC(C)Oc1cccc(-c2nnc(CCC(=O)NCCc3cccs3)c(=O)[nH]2)c1	i	9%	-27*	0%	?
C=C1C(=O)O[C@@H]2/C=C(\C)CC/C=C(/C=O)[C@H](OC)[C@@H](OC(=O)C(C)C)[C@@H]12	·	?	-2	·	·
O=C(NCCNC(=O)C1CCCC1)c1cccc(-c2ccsc2)c1	·	2%[12.5 µM]	-5	-4%[87.6 µM]	·
O=C1NC(=O)/C(=C/c2ccc(-c3ccc(F)cc3O)o2)S1	·	-8%	·	21%	2.6µM*
Cc1nn(-c2ccccc2)c2c1C(C)N(C1CN(C(=O)C3CC3)C1)C2=O (stereo unspecified)	·	·	2	·	·
Nc1cccc(-c2ccc(N3CCOCC3)nn2)c1	i	6%	-30*	?	?
CC(C)c1nc2c(c(-c3ccc(Cl)cc3)n1)CN(C(=O)C(C)(C)C)CC2	·	-16%	-2	-11%	·
CC[C@@H]1C(=O)N(C)c2cnc(Nc3ccc(C(=O)NC4CCN(C)CC4)cc3OC)nc2N1C1CCCC1	·	?	·	-4%	18%
CCOC(=O)c1cccc(NC(=O)CCCn2nc(C)c3c(C)n(-c4ccccc4)nc3c2=O)c1	i	-1%	-100*	-10%	8%
CCOC(=O)c1ccc(NC(=O)CSc2nnc(-c3ccncc3)n2-c2ccccc2)cc1	i	0%	-27*	28%	21%
O=C(NCc1ccc(Cl)cc1)c1ccc2nnc(-c3ccc(Cl)cc3Cl)n2c1	·	5%	2	-12%	·
COc1ccc(-c2cn(C)c(=O)n3cc(COc4ccnn4C)nc23)cc1	?	-15%[87.6 µM]	-13	-15%[87.6 µM]	·
COc1cccc(CC(=O)NCc2nnc3ccc(-c4ccccc4)nn23)c1	i	-13%	15	-14%	·
CN(Cc1ccccc1)C(=O)c1cc(-c2ccccc2C(F)(F)F)nc2c1cnn2C	·	·	-1	·	·
SMILES	KDM5B inh	SNCA viab count	IP6K1 inhibitor	SNCA expr inhib	IP6K1 conf
CNC(=O)c1cc(C2CC2)nc2onc(C3CCN(C(=O)c4cccc(C(F)(F)F)c4)CC3)c12	·	·	-13	·	·
Cc1cc(=O)n(CC(=O)Nc2cccc(C(F)(F)F)c2)c(N2CCC(C)CC2)n1	i	-10%	6	?	·
Cc1ccc(-c2ncc(C(=O)Nc3cccc(Br)c3)c(-c3ccncc3)n2)cc1	?	-25%	21	-29%	·
COc1ccc(CCNC(=O)c2cc(-c3ccccc3OC)c3nncn3n2)cc1	·	2%	-6	-14%	·
COc1ccc(CC(=O)NC2CCN(c3ccnc4ccnn34)C2)cc1 (stereo unspecified)	·	1%	15	?	·
O=C(Cc1c[nH]c2ncc(-c3ccccc3)cc12)NCCc1ccccc1	i	-26%[87.6 µM]	-10	-16%[87.6 µM]	·
O=C(O)c1ccc(-c2c[nH]c3ncc(-c4ccccc4)cc23)cc1C1CCCC1	·	5%	·	?	?
O=C(O)Cn1ccc2cc(OCc3cccc(-c4ccccc4O)c3)cnc21	?	4%[87.6 µM]	-14	-4%[87.6 µM]	·
CCC(=O)Nc1ccc(C2(C(=O)N3CCN(c4ccccn4)CC3)CCCCC2)cc1	?	-8%	11	2%	·
Fc1cccc(CNc2nc(-c3ccccc3C(F)(F)F)nc3ccccc23)c1	·	·	·	·	-8%
CC(=O)Nc1cccc(-c2ccc3c(n2)c(=O)ncn3Cc2ccccc2)c1	i	5%[87.6 µM]	10	-6%[87.6 µM]	·
CC(C)(C)OC(=O)N1CCC(c2c(C(=O)NCCc3ccccc3)cnn2-c2ccc(F)cc2)CC1	i	-16%	-26*	?	20%
O=C(O)c1ccc2c(c1)nc(Nc1cccc(Cl)c1)c1ccncc12	·	-33%	-35*	?	?
Cc1oc2ccn(Cc3ccc(F)cc3)c(=O)c2c1C(=O)O	i	8%	2	-22%	·
CNC(=O)c1cc(C2CC2)nc2onc(C3CCN(C(=O)C4CCCCC4)C3)c12 (stereo unspecified)	·	·	-2	·	·
COC(=O)c1ccc(NC(=O)CN(C)S(=O)(=O)c2ccc(Br)s2)cc1	i	-4%	-45*	-28%	?
CCn1ccc(C(=O)N2CCCn3cc(-c4cccc(C#N)c4)nc32)n1	?	-13%	-11	14%	·
COc1cc(/C=C2\C(=O)Nc3ccccc32)ccc1O	·	·	·	·	10µM*
COc1cccc(N2CCN(C(=O)CCC[C@H]3NC[C@@H]4C[C@H]3CN(Cc3ccccc3)C4)CC2)c1	25µM*	3%	-26*	-9%	1%
COc1ccc(NC(=O)C2CCN(C(=O)c3ncn4c3COC(c3ccccc3)C4)CC2)cc1 (stereo unspecified)	i	1%	-30*	84%	-13%
COc1ccccc1-c1cccc(C(=O)N2CCN(C(=O)NC3CCCC3)CC2)c1	·	-4%[12.5 µM]	4	0%	·
CC(C)c1ccc(NC(=S)NCc2ccc(F)cc2)cc1	i	·	·	·	·
CC(C)COC(=O)N1C[C@H](C(N)=O)[C@H]2c3ccccc3N(CC3CC3)C(=O)[C@]21C	·	·	-1	·	·
NC(=O)Cc1c[nH]c2ncc(-c3ccccc3F)cc12	35µM*	7%[87.6 µM]	-38*	4%[87.6 µM]	?
Cc1ccc(NC(=O)c2oc3c(c2C)-c2[nH]ncc2CC3)c(Cl)c1	?	14%	-45*	136%	-18%
O=C(NCCN[S+](=O)([O-])c1ccccc1)c1ccc(-c2cccc(C(F)(F)F)c2)cc1	·	·	5	·	·
O=C(NCc1ccc2c(c1)OCO2)c1nc(-c2ccccc2)c2ccccn12	?	1%	33	27%	·
